# Measurements: PubChem BioAssay (NCI)
# The panel holds about 83,000 compounds, 20% with a hit somewhere; the sample as a whole holds those more often.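 Treatment: one concentration, 48 hours, 96-well format. Scoring: percent growth, with anything below 10 considered active.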 Values without a mark were called inactive. Active and inactive are the calls of the source.
# System: SW-620 colon
# Assay: NCI-60 one-dose screen, 48 h (100 = growth as untreated, 0 = no growth, -100 = all killed)
# Conditions: 10 µM unless noted
# Method: Growth inhibition of the SW-620 human tumor cell line is measured as a screen for anti-cancer activity. Cells are grown in 96 well plates and exposed to the test compound for 48 hours. Compounds are tested at a single concentration, which is 10^-5 M for most compounds. The reported endpoint is percent growth (GI% or GIPRCNT), where numbers from 0 - 100% represent growth inhibition, and numbers from -100% - 0 represent cell death. For example, a value of 40 represents 60% growth inhibition. A value of 0 means no net growth occurred over the course of the experiment. A value of -40 indicates 40% of cells at the beginning of the experiment died by the end of the experiment. A value of -100 means all cells are dead at the end of the experiment.
# NCI-60 Human Tumor Cell Lines Screen was performed using the standard one-dose NCI protocol, which is described in more detail at https://dtp.cancer.gov/discovery_development/nci-60/default.htm.
# Compounds with GIPRCNT values below 10 were considered active. Activity score was based on GIPRCNT using the following formula: […]
# Score is 0 for GIPRCNT values of 100 or above, 50 for GIPRCNT values of 0, and 100 for GIPRCNT values of -100.
row,SMILES,growth
1,COC(=O)c1cc2c3c(cc(O)c2[nH]1)N(C(=O)C1Cc2cc(OC)c(OC)c(OC)c2N1)CC3CCl (stereo not given),-10.8% (active)
2,COc1cc(NCC(=O)Nc2cc(Nc3ccc(C)cc3)ncn2)c(Cl)c(OC)c1Cl,103%
3,Nc1c(C(=O)Nc2ccccn2)sc2nc3c(cc12)CCCC3,40.2%
4,C=C(C)[C@@H]1CCC=C2CC[C@]3(C)[C@H](CC[C@@H]4[C@@]5(C)CCCNC(C)(C)[C@@H]5CC[C@]43C)[C@H]21,-50.2% (active)
5,CC1(C)Cc2c(Br)c(Br)c(Br)c(OCC(O)CN3CCOCC3)c2O1 (stereo not given),94.5%
6,COc1ccc(-n2cc(-c3ccc(Cl)c(Cl)c3)[nH]c2=O)cc1OC,73.5%
7,CN(C)c1ccc(-c2ccc3[nH]c(=O)nc(-c4ccc(F)cc4)c3c2)cn1,29.8%
8,COc1ccc2nc3nc4ccc[nH]c4cc3c2c1,95.7%
9,CCOc1ccccc1C(=O)/C=C/c1cc2ccccc2[nH]c1=O,4.2% (active)
10,CCOC(=O)C(=Cc1c(-c2ccccc2)[nH]c2ccccc12)C(=O)OCC,53.5%
11,CCc1c(C(=O)N[C@@H](C(=O)OCc2ccccc2)C(C)O)[nH]c2ccc(Cl)cc12 (stereo not given in full),54.4%
12,Cc1nc2sc(C(=O)Nc3ccccc3Cl)c(N)c2cc1C(C)O (stereo not given),57.6%
13,CCOC(=O)CC[C@H](NC(=O)c1ccc(NC)c2ccccc12)C(=O)OCC,93.6%
14,COc1ccc(-c2cc(-c3nnc(SCC(=O)Nc4ccc(/C(C)=N\O)cc4)o3)c3ccccc3n2)cc1,105%
15,O=C(CCCCCCCCC(=O)Nc1cccc(C2=NCCN2)c1)Nc1cccc(C2=NCCN2)c1,97.1%
16,Cc1c(O)c(=O)ccn1-c1nc2ccccc2s1,94.9%
17,O=C(Nc1ccc(S(=O)(=O)NC2CCCCCC2)cc1)C(c1ccccc1)S(=O)(=O)c1ccc(F)cc1 (stereo not given),24.6%
18,COc1cc2c(Nc3ccc(NC(=O)Nc4ccc(Cl)c(C(F)(F)F)c4)c(Cl)c3)ncnc2cc1OCCCN1CCN(C)CC1,-85.4% (active)
19,c1ccc(Sc2ncccn2)nc1,95.3%
20,CCCCc1ccc(N=Nc2ccc(OCC[N+](C)(C)C)cc2)cc1,49.6%

row,SMILES,growth
1,COc1cc(-c2nn(-c3ccc(Br)cc3)cc2CO)ccc1O,104%
2,N#Cc1c(-c2ccc(F)cc2)nc(N/N=C/c2cccc(O)c2)nc1N1CCOCC1,73.7%
3,CCCS(=O)(=O)Nc1ccc(F)c(C(=O)c2c[nH]c3ncc(-c4ccc(OCCCC5CCCCN5)nc4)cc23)c1F (stereo not given),116%
4,Cc1nccc2c3ccc(OCc4cn(-c5ccc(Br)cc5)nn4)cc3n(CC(C)C)c12,48%
5,NCCN1CCNCC1,103%
6,CCCCC(=O)Nc1c(C(=O)Nc2ccccc2)sc2nc3c(cc12)C(OC(=O)CCCC)CCC3 (stereo not given),50.1%
7,C=CCn1c(SCC(=O)Nc2ccc(C(=O)/C=C/c3cc(OC)c(OC)c(OC)c3)cc2)nnc1-c1ccccc1,73.2%
8,COC(=O)c1nc(-c2ccccc2)oc1S(=O)(=O)n1nc(C)cc1N,6.13% (active)
9,c1ccc(-c2n(Cc3ccc4ccccc4n3)cc[n+]2Cc2ccc3ccccc3c2)cc1,8.55% (active)
10,COc1ccc(C2=NN(c3ccc(S(N)(=O)=O)cc3)C(c3ccc(Cl)cc3)C2)c(O)c1 (stereo not given),76.2%
11,CN(C)CSc1nc2ccccc2s1,104%
12,C=C(C)[C@@H]1CC[C@]2(C(=O)N=C=S)CC[C@]3(C)[C@H](CC[C@@H]4[C@@]5(C)CCC(=O)C(C)(C)[C@@H]5CC[C@]43C)[C@@H]12,28.8%
13,C#C[C@@]1(O)[C@@H](CO)O[C@@H](n2cnc3c(-c4ccccc4)ncnc32)[C@@H]1O,111%
14,CCCCc1nc(Cl)c(C2CC(c3ccc(Cl)cc3)=NN2c2cc(Cl)cc(Cl)c2)[nH]1 (stereo not given),16.8%
15,O=c1[nH]c2ccccc2cc1-c1nc2ccc(Cl)cc2[nH]1,42.5%
16,O=C1CS/C(=N/c2nnc(-c3ccc(O)cc3)s2)N1,107%
17,COc1cc(C(=O)Nc2cc(O)c(C/C=C(\C)CCC=C(C)C)c(O)c2)cc2c1O[C@]1(C)CC[C@@H](O)C(C)(C)[C@H]1C2,4.02% (active)
18,N#Cc1ccc(Oc2ccc3ccc(=O)oc3c2)cc1,96.5%
19,COc1ccc(C(C)c2cc(OC)c(OC)c(OC)c2)cc1 (stereo not given),27%
20,O=c1c2ccccc2oc2ccc(OCCCCCN3CCCCCC3)cc12,77.7%
